This note sets out measurements from the supplement of paper PMC12494721.

Structures can show the parent of a compound that is named as a salt.

The experiment concerns Clostridium sporogenes DSM 1664. Nature of the experiment: growth (OD595) fold change vs plate DMSO controls (fold change (ratio)); higher = more growth. The conditions noted are these: incubation time: 27 h, anaerobic, 37 °C. An outline of the steps: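 The measure reported is growth, taken as fold change against the median of DMSO controls on the same plate. Anaerobic mGAM cultures in 96-well plates (27 h, 37 °C) were read at 595 nm, blank-subtracted, corrected for compound background using 20 µM compound solutions in water, and multiplied by a calibration factor of 5 to give OD. Any fold change above 1.5 became NA, and 2 biological replicates were averaged.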
For the compound `CCCSS/C(CCO)=C(/C)N(C=O)Cc1cnc(C)nc1N` [Prosultiamine] (20 µM), the growth came to 0.945.
Regarding `CN(C)CCOC(c1ccccc1)c1ccccc1.Cn1c(=O)c2[nH]c(Cl)nc2n(C)c1=O` [Dimenhydrinate] (20 µM), the growth came out at 0.99.
With `CCCCCCCN(CC)CCCC(O)c1ccc(NS(C)(=O)=O)cc1` (centres undefined) [Ibutilide fumarate] (20 µM), the growth turned out to be 1.13.
Consider `Cc1cccc(Nc2ccncc2S(=O)(=O)NC(=O)NC(C)C)c1` [Torsemide] (20 µM), for which the growth is 1.09.
Regarding `C=C1c2cccc(O)c2C(O)=C2C(=O)[C@]3(O)C(O)=C(C(N)=O)C(=O)[C@@H](N(C)C)[C@@H]3[C@@H](O)[C@H]12` [Methacycline hydrochloride] (20 µM), the growth is 0.
Take `O=C(O)CNC(=O)C(CS)Cc1ccccc1` (centres undefined) [Thiorphan] (20 µM): the growth is 1.06.
With `CCn1cc(C(=O)O)c(=O)c2cc(F)c(N3CCNCC3)nc21` [Enoxacin] (20 µM), the growth was 0.0582.
The result for `Cc1ccc(-c2ncc(Cl)cc2-c2ccc(S(C)(=O)=O)cc2)cn1` [Etoricoxib] (20 µM) reads 1.04.
Turning to `CNC(=O)OCc1cccc(COC(=O)NC)n1` [Pyricarbate] (20 µM), the growth was 0.9.
Consider `N#Cc1cc(NC(=O)C(=O)O)c(Cl)c(NC(=O)C(=O)O)c1` [Lodoxamide] (20 µM), for which the growth is 1.02.
The figure for `CNC1(C)C2CCC(C2)C1(C)C` (centres undefined) [Mecamylamine hydrochloride] (20 µM) is 1.03; for `CCOC(=O)[C@H](CCc1ccccc1)N[C@@H](C)C(=O)N(CC(=O)O)C1Cc2ccccc2C1` [Delapril Hydrochloride] (20 µM) it is 1.16.
As for `CN1[C@@H]2CC[C@H]1C[C@@H](OC(c1ccccc1)c1ccccc1)C2` [Benztropine mesylate] (20 µM), the growth was 1.11.
Take `C[N+]1(CCCCC[N+]2(C)CCCC2)CCCC1` [Pentolinium bitartrate] (20 µM): the growth worked out at 0.933.
As for `CC(=O)Oc1cc(C(F)(F)F)ccc1C(=O)O` [Triflusal] (20 µM), the growth worked out at 1.01.
Regarding `COc1ccc2cc(CCC(C)=O)ccc2c1` [Nabumetone] (20 µM), the growth was found to be 1.
Take `CN1C(=O)CC(c2ccccc2)C1=O` (centres undefined) [Phensuximide] (20 µM): the growth is 0.976.
The figure for `CC(N)CCCC(C)(C)O` (centres undefined) [Heptaminol hydrochloride] (20 µM) is 1.01; for `CN(C)CCOC(c1ccc(Cl)cc1)c1ccccn1` (centres undefined) [Carbinoxamine maleate salt] (20 µM) it is 1.2.
Take `C=CCN1CCCC1CNC(=O)c1cc2nn[nH]c2cc1OC` (centres undefined) [Alizapride hydrochloride] (20 µM): the growth was 1.09.
Turning to `CC1(C)O[C@@H]2C[C@H]3[C@@H]4C[C@H](F)C5=CC(=O)C=C[C@]5(C)[C@H]4[C@@H](O)C[C@]3(C)[C@]2(C(=O)CO)O1` [Flunisolide] (20 µM), the growth came to 0.942.
`C=CC(N)CCC(=O)O` (centres undefined) [Vigabatrin hydrochloride] (20 µM): the growth turned out to be 1.11.
For `CC(N)C12CC3CC(CC(C3)C1)C2` (centres undefined) [Rimantadine hydrochloride] (20 µM), the growth was found to be 0.858.
In the case of `O=C(O)c1cc(-c2ccc(F)cc2F)ccc1O` [Diflunisal] (20 µM), the growth came to 1.05.
The figure for `OC[C@H]1O[C@@H](O[C@@H]2[C@@H](CO)OC(O)(CO)[C@H]2O)[C@H](O)[C@@H](O)[C@H]1O` (mixture of isomers) [Lactulose] (50 µM) is 1.06; for `COc1ccc2c3c1O[C@H]1C[C@@H](O)C=C[C@@]31CCN(C)C2` [Galanthamine hydrobromide] (20 µM) it is 0.93.
Turning to `O=C(CCNNC(=O)c1ccncc1)NCc1ccccc1` [Nialamide] (20 µM), the growth was 0.952.
The result for `CC(C)OC(=O)C(C)(C)Oc1ccc(C(=O)c2ccc(Cl)cc2)cc1` [Fenofibrate] (20 µM) reads 1.12.
For the compound `Cc1ccc2c(c1)c1c3n2CCNC3CCC1` (centres undefined) [Pirlindole mesylate] (20 µM), the growth turned out to be 0.975.
The result for `CC[N+](C)(C)Cc1ccccc1Br` [Bretylium tosylate] (20 µM) reads 1.03; that for `COC(=O)[C@H](Cc1ccccc1)NC(=O)[C@H](CC(=O)O)NCCCc1ccc(OC)c(O)c1` [Advantame] (50 µM), 0.941.
Take `O=C(c1cc(O)c(O)c(O)c1)c1ccc(O)c(O)c1O` [Exifone] (20 µM): the growth came out at 1.09.
As to `COc1cc(N)cn[n+]1-c1ccccc1` [Amezinium metilsulfate] (20 µM), the growth came out at 1.05.
For the compound `CN[C@@H]1[C@@H](O[C@H]2O[C@H](CO)[C@@H](N)[C@H](O)[C@H]2O)OC2C[C@@H](N)[C@@H](O[C@H]3[C@H](O)[C@@H](O)[C@H](N)C[C@@H]3N)OC2[C@@H]1O` (some centres undefined) [Apramycin] (20 µM), the growth worked out at 1.18.
The figure for `COc1ccc2[nH]c([S+]([O-])Cc3ncc(C)c(OC)c3C)nc2n1` (centres undefined) [Tenatoprazole] (20 µM) is 1; for `CCCCC(=O)O[C@H]1CC[C@H]2[C@@H]3CCc4cc(O)ccc4[C@H]3CC[C@]12C` [Estradiol Valerate] (20 µM) it is 0.581; for `O=C(O)CCc1nc(-c2ccccc2)c(-c2ccccc2)o1` [Oxaprozin] (20 µM) it is 1.08.
Take `CC(C)(C)NC[C@H](O)c1ccc(O)c(CO)c1` [Levalbuterol hydrochloride] (20 µM): the growth was found to be 0.932.
The figure for `COc1ccc(C(=O)c2ccc(C)cc2)c(O)c1` [Mexenone] (20 µM) is 0.644.
